Test results as given in PubChem BioAssay (EPA / NIEHS).
The source made the active and inactive calls. How the source made its calls: active means hit-call score of the fitted dose curve at least 0.9, where 1 is the maximum; inactive means score below 0.9.

read-out: ABC Transporter (ABCB11), ABCB11 (gene 8647); test: LTEA_HepaRG_ABCB11: Life Technologies and Expression Analysis (LTEA) Assay for ABC Transporter (ABCB11) using HepaRG (AID 2283463); details: mRNA level, 48 h; actives raise or lower the signal
Method: LTEA_HepaRG is a cell based, multiplexed-readout assay that uses HepaRG, a human liver cell line, with measurements taken at 48 hours after chemical dosing on a 96-well plate.LTEA_HepaRG_ABCB11 is one of 102 assay component(s) measured in the LTEA HepaRG cell culture assay. It is a marker of Steatosis/NR mediated transport.Data from the assay component LTEA_HepaRG_ABCB11 was analyzed into 1 endpoint. This assay endpoint, LTEA_HepaRG_ABCB11, was analyzed with bidirectional fitting relative to DMSO as the negative control and baseline of activity. Using a type of inducible reporter, measures of mRNA induction for gain or loss-of-signal activity can be used to understand regulation of transcription factor activity. To generalize the intended target to other relatable targets, this assay endpoint is annotated to the transporter intended target family, where the subfamily is ABC transporter.
A total of 1060 chemcials from the ToxCast library were tested in eight-point concentration-response experiments. Cell culture and cytotoxicity assays were conducted at Thermo Fisher Scientific's Custom Services facility (Madison, WI). A single lot of human HepaRG cells (Thermo Fisher Scientific, Frederick, MD) was used for the cell culture experiments. 96-well format collagen type I coated plates of human HepaRG cells were prepared using established methods. Briefly, cryopreserved HepaRG cells were thawed, plated at a density of approximately 100,000 cells/well in HepaRG Thaw, Plate, and General Purpose media (HPRG770, Thermo Fisher Scientific), and incubated for 48 hours. 0.5% DMSO was selected as vehicle control to balance the requisite need of DMSO in HepaRG cultures to maintain differentiation (for example, baseline metabolism, proportions of hepatocytes vs. cholangiocytes), while enabling further hepatic receptor pathway activation (for example, PXR and CAR) in response to chemical exposure. 48 hours after plating, the culture medium was replaced with HepaRG Serum-Free Incudtion Media. Cells were exposed to each test chemical in duplicate and maintained in CO2 incubators for another 48 hours. Chemical plates were thawed to room temperature and 200x concentrations of treatment groups were prepared. 8-point conentration-reponse curves were made with the highest exposure at 100 uM, followed by half-log dilutions, all in 0.5% DMSO. Each test plate contained variouse controls, induction positive controls (1mM phenobarbital), cytotoxicity positive controls ([…] aflatoxin B1), vehicle controls (0.5% DMSO), and total lysis controls (0.5% DMSO). Cell morphology images were taken using an Essen IncuCyte FLR automated microscope, with six 96-well plates imaged in about 24 minutes. Images were captured and exported and JPEG files. Spent culture media was transfered to black-well plates for the LDH assay, and remaining media was sorted at -80 C for later use. Cells were treated with RLT buffer and frozen until shipped for gene expression analysis. Total RNA was isolated from the cell suspension in 75 uL of Buffer RLT (Qiagen, Germantown, MD 20874) by Quintiles/Expression Analysis (Durham, NC) using a custom isolation procedure. Total RNA from each plate well was transferred to a preamplification plate. Fluidigm's 96.96 Dynamic ArrayTM (Fluidigm, Amsterdam, the Netherlands) technology was used for gene expression analyses by quantitative reverse transcription polymerase chain reaction (qRT-PCR, performed by Quintiles/Expression Analysis, Durham, NC)89. Standard TaqManTM Assays (Applied Biosystems/ThermoFisher Scientific, Foster City, CA) were used to assess the expression of 93 genes selected based on their selectivity and sensitivity to important hepatic receptors known to be modulated by environmental chemicals; importance in human hepatocyte functionality; and hepatotoxicity. […]

Structure (SMILES) | outcome
Nc1ccc2ccccc2c1 | inactive
CCC1(c2ccccc2)C(=O)N=C(O)NC1=O (stereo not given) | inactive
COCCOCCO | inactive
Cc1ccc(N)cc1N | inactive
O=[N+]([O-])c1ccccc1 | inactive
CCOP(=S)(Oc1ccc([N+](=O)[O-])cc1)c1ccccc1 (stereo not given) | inactive
CCCCc1ccccc1 | inactive
CCN(CC)c1ccccc1 | inactive
c1ccc2c(c1)Nc1ccccc1S2 | inactive
O=[N+]([O-])c1ccc(Cl)c(Cl)c1 | inactive
O=P(Oc1ccccc1)(Oc1ccccc1)Oc1ccccc1 | inactive
ClC1=C(Cl)C2(Cl)C3C(Cl)C(Cl)CC3C1(Cl)C2(Cl)Cl (stereo not given) | inactive
[N-]=[N+]=[N-] | inactive
CCOC(=O)c1ccccc1C(=O)OCC | inactive
OCC1CO1 (stereo not given) | inactive
CCCCN(CCCC)SN(C)C(=O)Oc1cccc2c1OC(C)(C)C2 | inactive
Cc1cccc(N)c1 | inactive
O=C(O)C(Cl)Cl | inactive
CCCCCCCc1ccc(O)cc1 | inactive
CCNc1nc(Cl)nc(NC(C)(C)C)n1 | inactive

Structure (SMILES) | outcome
CSC(C)(C)C=NO | inactive
Nc1cc2c3c(c1)C(c1ccccc1)=N[C@@H](NC(=O)c1cccnc1)C(=O)N3CC2 | inactive
CCC(C)(C)c1ccc(O)cc1 | inactive
CC(Cc1ccc(OCC(=O)O)cc1)NCC(O)c1csc(C(F)(F)F)n1 (stereo not given) | inactive
c1ccc(OP(Oc2ccccc2)Oc2ccccc2)cc1 | inactive
ClC(Cl)(Cl)c1ccccc1 | inactive
c1nc[nH]n1 | inactive
Cc1ccc([N+](=O)[O-])cc1C | inactive
CCOS(=O)(=O)OCC | inactive
CC(C)(C)OOC(C)(C)C | inactive
CCCCN(CCCC)N=O | inactive
ClC(Cl)c1ccccc1 | inactive
Nc1ccc(Cl)cc1 | inactive
CCCN(CCC)c1c([N+](=O)[O-])cc(C(C)C)cc1[N+](=O)[O-] | inactive
CN(C)C(=O)Cl | inactive
O=P1(N(CCCl)CCCl)NCCCO1 (stereo not given) | inactive
O=C(O)C1C(C(=O)O)C2(Cl)C(Cl)=C(Cl)C1(Cl)C2(Cl)Cl (stereo not given) | inactive
c1cc2c3c(cccc3c1)CC2 | inactive
CCOP(=S)(OCC)SCSCC | inactive
CCOc1ccc(C(C)(C)COCc2cccc(Oc3ccccc3)c2)cc1 | inactive
